According to PubChem BioAssay (Tox21):
Where “and” joins values, the source holds several entries; their conditions need not be identical. Equal entries are not always repeated. Records with an inconclusive call do not appear. The source holds several records for some structures; these can differ, active in one and inactive in another. Calls of active or inactive are those of the source. Unless noted, the call rests on the fitted dose curve; in most records, active means well fitted curve in the direction sought with a large enough effect in the repeat runs; inconclusive means weak or mixed curves; inactive means no such curve, though single readings can be large; an effect the other way counts as inactive or inconclusive.

What was measured:
[1] = target: Thyrotropin receptor (Homo sapiens) (UniProt P16473); assay: qHTS assay to identify small molecule antagonists of the thyroid stimulating hormone receptor (TSHR) signaling pathway (AID 1259385; calls by dose curve; further: nearly all actives have a fitted effect of over 20% in size)
How it was run: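 TSHR-HEK293 cells (800/well) plated 18 h, then compounds with Ro20-1724 and TSH at 1.5 ng/mL final, 30 min at room temperature. cAMP quantified by HTRF (cAMP-d2/anti-cAMP-cryptate, 1 h); 15 concentrations in triplicate.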

[2] = qHTS assay to identify small molecule antagonists of the progesterone receptor (PR) signaling pathway - cell viability counter screen (AID 1346798);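 further: HEK293T PR-UAS-bla cells stimulated with the agonist R5020; series mostly up to about 92 µM; nearly all actives have a fitted effect of over 50% in size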
How it was run: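 HEK293T PR-UAS-bla, 2% charcoal-stripped FBS; 4 hr pre-plate; cpd + R5020, 16 h 37C; LiveBLAzer read first; then CellTiter-Glo 30 min RT, luminescence.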

[3] = qHTS assay to identify small molecule antagonists of the TGF-beta/Smad signaling pathway - cell viability counter screen (AID 1346824); further: nearly all actives have a fitted effect of over 50% in size
How it was run: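 SBE-bla HEK 293T cells, incubated overnight, then compound plus 0.25 ng/mL TGF-beta1 (stock added) for 5 hr at 37 C. Viability was read in the same wells by CellTiter-Glo luminescence after 30 min at room temperature.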

[4] = qHTS assay to identify small molecule agonists of the TGF-beta/Smad signaling pathway - cell viability counter screen (AID 1346829); further: top concentration of the series differs between compounds; nearly all actives have a fitted effect of over 45% in size
How it was run: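 Here the cytotoxicity of library compounds is measured in SBE-bla HEK 293T cells treated for 5 hr, using CellTiter-Glo added to wells already read for the beta-lactamase reporter.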

[5] = qHTS assay to identify small molecule agonists of the TGF-beta/Smad signaling pathway (AID 1346859; active means well fitted activation curve with a large enough effect in the signal ratio in the repeat runs, not every such curve was filed as active; the % refers to the signal ratio; further: series mostly up to about 77 µM)
How it was run: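 SBE-bla HEK 293T, 4,000 cells/well, plated o/n; cpd in DMSO, 5 hr, 37 C/5% CO2; B/G FRET substrate 2 hr RT; ex 405, em 460/530 nm.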

[6] = target: Thyrotropin-releasing hormone receptor (Homo sapiens) (UniProt P34981); assay: qHTS assay to identify small molecule antagonists of the thyrotropin-releasing hormone receptor (TRHR) signaling pathway (AID 1346877; active means well fitted inhibition curve with a large enough effect in the repeat runs, not every such curve was filed as active; further: series mostly up to about 51 µM)
How it was run: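 TRHR-expressing HEK293 cells were seeded, cultured 18 h at 37 °C, then loaded with calcium dye for 2 h. Compounds were pre-incubated 5 min at room temperature before 1 nM TRH (final) was added, and kinetic fluorescence was recorded for 3 min.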

[7] = Human pregnane X receptor (PXR) small molecule agonists, qHTS cell viability counter screen (AID 1346977); further: nearly all actives have a fitted effect of over 50% in size
How it was run: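 PXR-Luc HepG2, 2,000 cells/well, 5% charcoal-stripped FBS; 5hr settle; cpd 24hr, 37C/5% CO2; CellTiter-Fluor at 23hr, read 1hr later (fluorescence).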

[8] = Caspase-3/7 induction in HepG2 cells by small molecules, qHTS assay (AID 1346978); further: nearly all actives have a fitted effect of over 15% in size
How it was run: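 Wild-type HepG2 cells, 2,000/well, settled 5 hr at 37 C and 5% CO2, then compound-treated for 17 hr; caspase-3/7 activity read by luminescent Caspase-Glo 3/7 after 30 min at room temperature.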

[9] = Caspase-3/7 induction in CHO-K1 cells by small molecules, qHTS assay (AID 1346980); further: nearly all actives have a fitted effect of over 15% in size
How it was run: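 Wild-type CHO-K1 cells exposed to compounds for 17hr at 37 C, 5% CO2. Caspase-3/7 activity then measured by Caspase-Glo 3/7 luminescence after 30min at room temperature.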

[10] = Caspase-3/7 induction in HepG2 cells by small molecules, qHTS cell viability counter screen (AID 1346981); further: series mostly up to about 92 µM; nearly all actives have a fitted effect of over 30% in size
How it was run: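 Wild-type HepG2 cells (2,000/well) were allowed to settle for 5 hr at 37 C, 5% CO2, then dosed with compounds in DMSO by pin transfer. After 16 hr at 37 C, CellTiter-Fluor was added and fluorescence read 1 hr later.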

[11] = target: Progesterone receptor (Homo sapiens) (UniProt P06401); assay: qHTS assay to identify small molecule antagonists of the progesterone receptor (PR) signaling pathway (AID 1346795; active means well fitted inhibition curve with a large enough effect in the signal ratio in the repeat runs, not every such curve was filed as active; the % refers to the signal ratio)
How it was run: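 Read-out is fluorescence from the LiveBLAzer B/G FRET substrate, cleaved by a UAS-controlled beta-lactamase in PR-UAS-bla HEK293T cells after 16 hr exposure to compound plus 1 nM promegestone (final), followed by 2 hr at room temperature.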

[12] = qHTS assay to identify small molecule agonists of the progesterone receptor (PR) signaling pathway - cell viability counter screen (AID 1346799; calls by dose curve; further: nearly all actives have a fitted effect of over 45% in size; further: potency means the concentration at half of the fitted maximal effect)
How it was run: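 Luminescence from CellTiter-Glo, added after the beta-lactamase FRET read in the same wells, gave cytotoxicity in PR-UAS-bla HEK293T cells treated with compounds for 16 hr at 37C.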

[13] = target: Thyrotropin-releasing hormone receptor (Homo sapiens) (UniProt P34981); assay: qHTS assay to identify small molecule agonists of the thyrotropin-releasing hormone receptor (TRHR) signaling pathway (AID 1346891; calls by dose curve; further: series mostly up to about 58 µM)
How it was run: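 Intracellular calcium rise, read as fluorescence every second for 3 min, served as the agonist signal in dye-loaded HEK293 cells expressing TRHR; each compound ran at 15 concentrations in triplicate.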

[14] = Caspase-3/7 induction in CHO-K1 cells by small molecules, qHTS cell viability counter screen (AID 1346979); further: nearly all actives have a fitted effect of over 35% in size
How it was run: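 Cells (CHO-K1, wild type) are plated at 1,500 per well and incubated 5hr. Test compounds in DMSO are then pinned in, followed by 16hr at 37C and 5% CO2. Viability is read by CellTiter-Fluor fluorescence after 1hr.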

[15] = target: Progesterone receptor (Homo sapiens) (UniProt P06401); assay: qHTS assay to identify small molecule agonists of the progesterone receptor (PR) signaling pathway (AID 1346784; calls by dose curve; further: nearly all actives have a fitted effect of over 30% in size; further: potency means the concentration at half of the fitted maximal effect)
How it was run: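 Beta-lactamase reporter read-out: after 16 hr compound treatment at 37C and a further 2 hr at room temperature with LiveBLAzer B/G FRET substrate, fluorescence was measured in PR-UAS-bla HEK 293T cells grown in 2% charcoal-stripped serum.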

[16] = target: Nuclear receptor subfamily 1 group I member 2 (Homo sapiens) (UniProt O75469); assay: Human pregnane X receptor (PXR) small molecule agonists, qHTS assay (AID 1346982); further: nearly all actives have a fitted effect of over 35% in size; further: potency means the concentration at half of the fitted maximal effect
How it was run: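 PXR-Luc HepG2 cells (CYP3A4 promoter-driven luciferase) were seeded in medium with 5% charcoal-stripped FBS, left 5 hr at 37 C, then exposed to compounds in DMSO for 24 hr. Luminescence was read after ONE-Glo addition.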

[17] = qHTS assay to identify small molecule agonists of the estrogen receptor alpha (ER-alpha) signaling pathway in the presence of an antagonist - cell viability counter screen (AID 1259386);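 further: series mostly up to about 92 µM; cells exposed to compounds for 22 h at 37 °C before the viability read; nearly all actives have a fitted effect of over 30% in size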
How it was run: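 VM7Luc4E2 cells (endogenous full-length ER-alpha, 4×ERE-luciferase) were held 5 days in phenol red-free medium with 10% charcoal-stripped FBS, plated, then given 10.0nM ICI-182,780 and compounds at 15 concentrations for 22hr at 37C; viability read by CellTiter-Fluor fluorescence.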

[18] = target: Nuclear receptor subfamily 1 group I member 2 (Rattus norvegicus) (UniProt Q9R1A7); assay: Rat pregnane X receptor (rPXR) activation by small molecules, qHTS assay (AID 1346983); conditions: rPXR luciferase reporter cells, One-Glo luminescence, 24 h; stronger effect = higher value; further: nearly all actives have a fitted effect of over 20% in size
How it was run: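 Cell-based rPXR activation assay: rPXR cells, 2,000 per well, rested 5hr at 37 C, then exposed to compounds in DMSO for 24 hr at 37 C. Luciferase activity read by One-Glo luminescence after 30 min at room temperature.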
On the % scale 0 is the no-effect control and ±100 the full control effect.

Progesterone receptor (Homo sapiens), sequence (P06401 whole entry, looked up): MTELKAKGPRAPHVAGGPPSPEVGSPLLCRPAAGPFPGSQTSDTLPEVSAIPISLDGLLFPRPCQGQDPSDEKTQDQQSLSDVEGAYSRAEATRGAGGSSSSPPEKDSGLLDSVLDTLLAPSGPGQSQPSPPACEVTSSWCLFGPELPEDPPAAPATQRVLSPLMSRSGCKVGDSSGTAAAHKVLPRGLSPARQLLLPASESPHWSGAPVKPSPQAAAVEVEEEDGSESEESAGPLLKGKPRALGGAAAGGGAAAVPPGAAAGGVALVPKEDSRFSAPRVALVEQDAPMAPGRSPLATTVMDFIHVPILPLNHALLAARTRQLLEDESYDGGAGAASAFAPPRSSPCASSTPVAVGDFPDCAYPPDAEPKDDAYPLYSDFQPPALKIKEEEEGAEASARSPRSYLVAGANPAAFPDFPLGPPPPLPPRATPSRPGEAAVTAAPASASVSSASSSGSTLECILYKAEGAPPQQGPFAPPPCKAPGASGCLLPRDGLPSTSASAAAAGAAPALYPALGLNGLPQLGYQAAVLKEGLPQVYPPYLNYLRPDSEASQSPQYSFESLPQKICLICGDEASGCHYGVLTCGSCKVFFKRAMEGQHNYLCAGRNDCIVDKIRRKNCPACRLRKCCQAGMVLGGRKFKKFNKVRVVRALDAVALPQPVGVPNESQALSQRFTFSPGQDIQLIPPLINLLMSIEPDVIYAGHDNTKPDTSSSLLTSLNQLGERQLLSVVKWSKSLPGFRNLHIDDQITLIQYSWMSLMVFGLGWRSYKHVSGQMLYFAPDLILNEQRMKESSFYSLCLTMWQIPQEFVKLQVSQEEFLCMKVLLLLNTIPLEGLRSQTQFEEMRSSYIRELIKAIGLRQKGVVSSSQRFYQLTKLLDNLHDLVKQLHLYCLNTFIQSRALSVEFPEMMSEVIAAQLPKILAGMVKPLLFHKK
Thyrotropin-releasing hormone receptor (Homo sapiens), sequence (P34981 whole entry, looked up): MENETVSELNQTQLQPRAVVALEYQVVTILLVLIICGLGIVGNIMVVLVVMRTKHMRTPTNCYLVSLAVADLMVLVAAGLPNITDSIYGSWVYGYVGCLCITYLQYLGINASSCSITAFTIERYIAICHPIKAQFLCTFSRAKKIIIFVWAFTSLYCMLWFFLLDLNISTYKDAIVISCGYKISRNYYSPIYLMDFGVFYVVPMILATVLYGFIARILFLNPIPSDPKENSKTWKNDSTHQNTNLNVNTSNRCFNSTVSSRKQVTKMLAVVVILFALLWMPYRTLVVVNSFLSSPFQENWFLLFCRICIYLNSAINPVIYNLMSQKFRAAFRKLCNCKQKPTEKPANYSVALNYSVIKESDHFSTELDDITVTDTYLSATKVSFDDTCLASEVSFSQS
Thyrotropin receptor (Homo sapiens), sequence (P16473 whole entry, looked up): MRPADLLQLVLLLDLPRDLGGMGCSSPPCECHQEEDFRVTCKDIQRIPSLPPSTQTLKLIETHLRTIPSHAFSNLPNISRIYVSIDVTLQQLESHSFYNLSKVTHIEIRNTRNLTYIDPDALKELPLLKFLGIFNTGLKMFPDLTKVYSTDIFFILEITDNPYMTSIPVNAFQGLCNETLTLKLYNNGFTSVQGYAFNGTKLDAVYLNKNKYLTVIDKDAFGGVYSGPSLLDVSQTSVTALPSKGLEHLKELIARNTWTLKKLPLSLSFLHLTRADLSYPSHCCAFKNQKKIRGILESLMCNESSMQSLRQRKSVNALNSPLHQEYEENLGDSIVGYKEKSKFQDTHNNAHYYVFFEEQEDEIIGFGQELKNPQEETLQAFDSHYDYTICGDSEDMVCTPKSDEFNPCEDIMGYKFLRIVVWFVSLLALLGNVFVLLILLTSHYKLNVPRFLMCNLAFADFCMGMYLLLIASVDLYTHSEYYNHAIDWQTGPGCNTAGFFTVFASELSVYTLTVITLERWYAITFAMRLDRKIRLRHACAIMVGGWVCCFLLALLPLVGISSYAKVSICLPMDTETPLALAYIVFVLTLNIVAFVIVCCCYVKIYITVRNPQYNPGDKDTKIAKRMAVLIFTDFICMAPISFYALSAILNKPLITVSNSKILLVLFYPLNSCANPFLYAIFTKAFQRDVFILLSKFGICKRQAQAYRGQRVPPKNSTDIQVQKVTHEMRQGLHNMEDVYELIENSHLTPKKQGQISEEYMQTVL
Nuclear receptor subfamily 1 group I member 2 (Homo sapiens), sequence (O75469 whole entry, looked up): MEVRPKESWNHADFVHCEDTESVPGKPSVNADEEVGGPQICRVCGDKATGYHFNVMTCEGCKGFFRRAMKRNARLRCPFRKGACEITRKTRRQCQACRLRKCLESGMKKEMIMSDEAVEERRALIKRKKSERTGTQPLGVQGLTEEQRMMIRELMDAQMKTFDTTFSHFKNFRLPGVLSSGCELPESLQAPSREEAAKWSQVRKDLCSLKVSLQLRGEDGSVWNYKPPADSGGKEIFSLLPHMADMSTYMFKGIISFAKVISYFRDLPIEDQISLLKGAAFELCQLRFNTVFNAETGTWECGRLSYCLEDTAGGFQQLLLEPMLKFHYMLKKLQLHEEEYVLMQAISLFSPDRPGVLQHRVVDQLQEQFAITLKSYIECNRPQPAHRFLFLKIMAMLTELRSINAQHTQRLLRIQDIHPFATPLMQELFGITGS
Nuclear receptor subfamily 1 group I member 2 (Rattus norvegicus), sequence (Q9R1A7 whole entry, looked up): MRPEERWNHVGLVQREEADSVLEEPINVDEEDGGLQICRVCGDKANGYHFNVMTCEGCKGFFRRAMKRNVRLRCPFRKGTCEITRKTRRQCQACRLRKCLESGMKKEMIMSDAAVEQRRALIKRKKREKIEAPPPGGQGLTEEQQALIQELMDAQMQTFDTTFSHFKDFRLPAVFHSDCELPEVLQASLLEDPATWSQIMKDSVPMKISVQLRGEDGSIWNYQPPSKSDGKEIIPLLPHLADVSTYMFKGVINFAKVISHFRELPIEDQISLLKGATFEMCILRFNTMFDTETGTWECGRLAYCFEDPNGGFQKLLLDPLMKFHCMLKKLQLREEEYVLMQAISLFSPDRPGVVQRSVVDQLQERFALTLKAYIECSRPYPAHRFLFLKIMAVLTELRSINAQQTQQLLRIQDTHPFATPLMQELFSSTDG

CCOc1cc(Oc2ccc(C(F)(F)F)cc2Cl)ccc1[N+](=O)[O-]
inactive: outcome [1] | Potency [2] | Potency [3] | Potency [4] | outcome [5] | Potency [6] | Potency [7] | Potency [8] | Potency [9] | Potency [10]

COP(=S)(OC)Oc1cc(Cl)c(Cl)cc1Cl
inactive: outcome [1] | Potency [11] | Potency [2] | Potency [12] | Potency [3] | Potency [4] | outcome [5] | Potency [6] | Potency [13] | Potency [8] | Potency [14] | Potency [9] | Potency [10]

Oc1c(Cl)c(Cl)c(Cl)c(Cl)c1Cl
inactive: outcome [1] | Potency [15] | Potency [2] | Potency [3] | Potency [4] | outcome [5] | Potency [6] | Potency [8] | Potency [14] | Potency [9] | Potency [10]
active: Potency [16] 59.9 µM and 54.5 µM

C[C@]12CCC(=O)C[C@@H]1CC[C@@H]1[C@@H]2CC[C@]2(C)[C@@H](O)CC[C@@H]12
active: Potency [15] 3.03 µM and 1.94 µM | Potency [12] 48 µM
inactive: Potency [17] | Potency [3] | Potency [4] | outcome [5] | Potency [7] | Potency [8] | Potency [9] | Potency [10] | max activation [18] -5.43%

CCC(CC)Nc1c([N+](=O)[O-])cc(C)c(C)c1[N+](=O)[O-]
61.9 µM (active) and inactive: Potency [16]
inactive: outcome [1] | Potency [2] | Potency [12] | Potency [3] | Potency [4] | outcome [5] | Potency [6] | Potency [7] | Potency [8] | Potency [14] | Potency [9] | Potency [10]

CC(C)(C)c1ccccc1O
inactive: Potency [17] | Potency [15] | Potency [11] | Potency [2] | Potency [12] | Potency [3] | Potency [4] | outcome [5] | Potency [6] | Potency [13] | Potency [7] | Potency [8] | Potency [14] | Potency [9] | Potency [10]
